ALDH1A1 inh: inhibitors of human aldehyde dehydrogenase 1A1. Purified ALDH1A1, NADH fluorescence, propionaldehyde substrate. Potency, µM (top dose mostly 75.3 µM), most hits filed as inhibitors. actives 7.3% (n = 220,000). P00352; active means well fitted inhibition curve with a large enough effect, not every such curve was filed as active; inconclusive means small, poorly fitted or top-dose-only effect, or another doubt; inactive means no such curve, though single readings can be large or run the other way
HPGD block: HPGD (human) dehydrogenase inhibition | purified HPGD, NADH fluorescence kinetic, PGE2 substrate | Potency, µM, usual class: inhibitors | actives 4.3% (n = 150,000) | AID 894; active means well fitted inhibition curve with a large enough effect, not every such curve was filed as active; inconclusive means small, poorly fitted or top-dose-only effect, or another doubt; inactive means no such curve, though single readings can be large or run the other way
Target sequence (P15428 whole entry, looked up): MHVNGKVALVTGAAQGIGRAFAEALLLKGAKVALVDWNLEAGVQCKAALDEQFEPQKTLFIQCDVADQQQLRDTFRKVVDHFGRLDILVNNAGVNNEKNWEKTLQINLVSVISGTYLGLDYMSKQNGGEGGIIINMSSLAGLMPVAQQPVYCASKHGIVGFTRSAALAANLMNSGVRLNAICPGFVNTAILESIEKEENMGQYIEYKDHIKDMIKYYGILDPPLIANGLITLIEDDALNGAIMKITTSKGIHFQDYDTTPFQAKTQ
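NADH formation kinetics: reaction with 30 uM PGE2 and 1 mM NAD+ (final), 20 nM enzyme, Tris-HCl pH 8 with Tween 20, after 15 min compound preincubation at room temperature. Fluorescence change, last versus first of five reads.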
LMNA splice mod: LMNA splicing modulation | actives 0.01% (n = 200,000) | AID 1487 | Potency, µM (series often up to 46.1 µM), actives largely listed as inhibitors | HeLa LMNA splicing GFP/RFP minigene ratio, 48 h; active means well fitted inhibition curve with a large enough effect in the signal ratio, with a control signal flat, not every such curve was filed as active; inconclusive means small, poorly fitted or top-dose-only effect, or effect the other way, or a change in a side signal; the % refers to the signal ratio
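S3 HeLa cells stably expressing lamin A-EGFP splicing minigene plus DsRed2, 600 cells/well, 48 h compound exposure at 37C. Laser-scanning cytometry; analysed as GFP (500-530 nm)/RFP (575-640 nm) total intensity ratio; 0.5% DMSO vehicle.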
HTT cytoprotect: Huntington cell model cytoprotection by ATP luminescence | PC12 HTT-Q103 induced, cytoprotection, ATP luminescence, 40 h | Potency, µM (series often up to 56.4 µM), most hits filed as activators | actives 0.14% (n = 230,000); further: nearly all actives have a fitted effect of over 45% in size
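Stable PC12 Q103-GFP cells in serum-supplemented, phenol red-free DMEM; induction by tebufenozide at 100 nM final; compound dose series; cell viability quantified luminescently from ATP.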
HttQ103 aggreg: inhibitors of mutant huntingtin aggregate formation in PC12 cells; PC12 HttQ103-GFP aggregates, Acumen cytometry, 40 h; Potency, µM (series often up to 46.1 µM), usual class: inhibitors; actives 1.1% (n = 220,000); AID 1688; further: nearly all actives have a fitted effect of over 60% in size
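PC12 cells with ecdysone-inducible HTT exon1 Q103-GFP, induced by 100 nM tebufenozide, given compounds in a concentration series. GFP aggregates (1–25 um, 6 SD above background) counted in lysates by laser-scanning cytometry, 488 nm excitation.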
Numbers stand for hits; – = inactive; ? = inconclusive; · = no result shown; [ ] = another dose, or the depositor's remark. The list is not random: actives were taken first. Their share in the collection is about 8.8%. Unless noted, the call rests on the fitted dose curve; in most records, active means well fitted curve in the direction sought with a large enough effect; inconclusive means small, poorly fitted or top-dose-only effect, or another doubt; inactive means no such curve, though single readings can be large; an effect the other way counts as inactive or inconclusive.

SMILES | ALDH1A1 inh | HPGD block | LMNA splice mod | HTT cytoprotect | HttQ103 aggreg
COc1ccc(OCc2nnc(SCC(=O)N3c4ccccc4Sc4ccc(Cl)cc43)o2)cc1 | ? | – | – | – | –
Brc1cccc(OCCN2CCCCC2)c1 | – | – | – | –[10 µM] | –
CCC(=O)NNc1nc2c(Cl)cccc2s1 | – | · | – | – | –[9.22 µM]
CC(C)(C)c1ccc(C(=O)NNc2ncccc2-n2cccc2)cc1 | – | · | · | –[10 µM] | –[9.22 µM]
COc1ccc(CCNC(=O)C(=O)NCCOc2ccccc2)cc1OC | 4µM | – | – | –[10 µM] | –
Cc1c(C#N)c(NC(=O)CCl)n(Cc2ccccc2)c1C | – | · | · | – | 4µM
CCOC(=O)c1ccc(Nc2nc3ccccc3n3c(C)nnc23)cc1 | · | · | – | · | ·
CC(=O)NCCNc1ccnc(-c2ccccc2C)n1 | ? | · | – | – | ·
CS(=O)(=O)Nc1ccc(C(=O)N2CCCCC2)cc1 | ? | 14µM | – | –[10 µM] | –
Cc1ccc(-c2cc(-c3n[nH]c(=S)n3C)c3ccccc3n2)cc1 | ? | · | · | · | –
CN(C)c1ccc(C(=O)c2ccccc2)cc1 | – | ? | – | – | –
O=C(CSc1nnc(-c2c[nH]c3ccccc23)o1)c1ccc(-c2ccccc2)cc1 | – | – | – | –[10 µM] | –
Cc1cccc(OCCCN2C(=O)C(=O)c3cc(C)ccc32)c1 | 0.1µM | · | ? | –[10 µM] | –[9.22 µM]
Cc1ccc(/C=C(/NC(=O)c2ccccc2)C(=O)NCCc2c[nH]c3ccccc23)o1 | 28.2µM | – | – | – | –
O=C(CCc1ccc(S(=O)(=O)N2CCOCC2)cc1)N1CCc2ccccc2C1 | – | · | · | – | –
Cc1c(/C=N/NC(=O)c2sc3ccccc3c2Cl)cnn1C | 20µM | – | – | – | –
COCCOC(=O)c1c(C)n(C)c2ccc(OC(=O)c3ccco3)cc12 | – | – | – | –[10 µM] | –
O=C(O)CNC(=O)C1COc2ccccc2O1 (configuration not stated) | – | – | – | – | –
N#CCCCN1C(=O)C(O)(CC(=O)c2ccc3c(c2)OCCO3)c2ccccc21 (configuration not stated) | ? | – | – | –[10 µM] | –
CCS(=O)(=O)N1CCCC(C(=O)NCc2ccc3c(c2)OCO3)C1 (configuration not stated) | – | – | –[0.0737 µM] | – | –
Cc1cccc(NC(=O)CSc2nnc(-c3ccco3)c(-c3ccco3)n2)c1 | 7.9µM | · | – | –[10 µM] | –[9.22 µM]
O=S(=O)(c1ccccc1)N(C1=NCCS1)S(=O)(=O)c1ccccc1 | 8.9µM | – | – | – | –
CC(C)c1ccc(NC(=S)Nc2ccc3cn[nH]c3c2)cc1 | 19µM | · | – | – | –
CN(C)c1ccc(C(=S)N2CCN(c3ccc([N+](=O)[O-])cc3)CC2)cc1 | 1µM | · | · | –[10 µM] | –[9.22 µM]
CCCN(CCC)S(=O)(=O)c1ccc2c(c1)CCCN2C(C)=O | 5.01µM | – | ? | – | –
SMILES | ALDH1A1 inh | HPGD block | LMNA splice mod | HTT cytoprotect | HttQ103 aggreg
Cc1cccc(NC(=O)CSc2nc(NS(=O)(=O)c3ccccc3)cc(=O)[nH]2)c1 | 28µM | · | · | –[10 µM] | –[9.22 µM]
Cc1ccc(/C=C2\C(=O)Nc3ccccc32)o1 | 7.94µM | – | ? | –[1.9 µM] | –
COC1C=CC23c4cc5c(cc4CN(CC2O)C3C1)OCO5 (configuration not stated) | – | – | · | – | ·
CCOC(=O)c1cnc(-n2nc(C)cc2C)nc1Nc1ccc(N(C)C)cc1 | 20µM | – | ? | –[10 µM] | ?
CCOc1cc(/C=C2\C(=O)N(CCc3ccc(OC)c(OC)c3)C(C)=C2C(=O)OC)ccc1O | 11µM | ? | – | –[10 µM] | ?
C(=C\c1ccccc1)/CSc1nnc(-c2cnccn2)n1Cc1ccco1 | 22µM | – | ? | –[1.9 µM] | –
CC(C)CCNC(=O)c1ccc2c(c1)nc1n2CCCCC1 | · | · | – | · | ·
O=C(CCN1CCCC1Cc1ccccc1)c1ccc2c(c1)OCCO2 (configuration not stated) | 0.0355µM | – | ? | – | –
CN(C)S(=O)(=O)c1cccc(-c2nn(-c3ccccc3)cc2/C=C(\C#N)c2nc3ccccc3[nH]2)c1 | – | – | – | –[1.9 µM] | –
C/C(=N/NC(=O)CSc1nc2ccccc2s1)c1ccncc1 | 20µM | · | · | –[10 µM] | –[9.22 µM]
COC(=O)CN=Cc1c(C)[nH]n(-c2ccccc2)c1=O | – | · | ? | – | –
O=C(C1CC12CCCC2)N1CCC(CO)(Cc2ccccc2Cl)CC1 (configuration not stated) | ? | · | · | –[10 µM] | –[9.22 µM]
O=C(Nc1ccccc1)NC1CCCCNC1=O (configuration not stated) | · | · | · | –[10 µM] | –[9.22 µM]
CS(=O)(=O)N(CC(=O)Nc1ccc(CC#N)cc1)c1ccc(C23CC4CC(CC(C4)C2)C3)cc1 | – | – | ? | –[10 µM] | 22µM
O=S(=O)(c1ccc(NC(=S)N/N=C/c2c3ccccc3cc3ccccc23)cc1)N1CCOCC1 | 10µM | · | · | – | –
CN(C)c1ccc(C(=O)OCC(=O)Nc2ccc(N3CCOCC3)cc2)cc1 | 13µM | · | · | –[10 µM] | –[9.22 µM]
COc1ccc(OC)c(N(CC(=O)Nc2ccccc2C(=O)NCc2ccco2)S(C)(=O)=O)c1 | ? | – | – | – | –
CCCc1nc2sc3c(SCC(=O)NCc4ccco4)ncnc3c2c2c1CCC2 | 25.1µM | ? | ? | –[0.074 µM] | ?
Cc1ccc2c(c1)C1CCCC3C1N2CC(=O)N3Cc1ccccc1 (configuration not stated) | 22µM | – | – | – | –
S=C(NC1CC2CCC1C2)N1CCN(c2cccc(Cl)c2)CC1 (configuration not stated) | ? | · | · | – | –
CCCCC(=O)Nc1sc2c(c1-c1nc3ccccc3s1)CCN(C(C)=O)C2 | 25.1µM | – | ? | –[10 µM] | –
CCN(CC)c1ccc(NC(=O)COc2ccccc2C)cc1S(=O)(=O)Nc1ccccc1OC | 11.9µM | 28.2µM | – | –[10 µM] | –
CCC(=O)Nc1cccc(NC(=S)NC(=O)c2ccccc2Cl)c1 | – | – | – | – | –
COc1ccc(C(=O)CN2CCN(c3ccc(F)cc3)CC2)cc1OC | 13µM | – | – | – | –
Nc1c(-c2ccc(Cl)cc2)cnn1-c1cc(C(F)(F)F)cc(C(F)(F)F)c1 | · | · | · | –[10 µM] | –[9.22 µM]
SMILES | ALDH1A1 inh | HPGD block | LMNA splice mod | HTT cytoprotect | HttQ103 aggreg
O=C(c1ccccc1O)N1CCOCC1 | · | · | · | –[10 µM] | –[9.22 µM]
O=C(Nc1nnc(-c2ccc3c(c2)CCCC3)o1)c1ccccc1 | – | – | ? | –[10 µM] | ?
COc1cc(C(=O)CSc2nncn2C)cc(OC)c1OC | 13µM | – | – | – | –[9.22 µM]
N#CCC(=O)NN | · | · | · | – | –
Cc1ccc(S(=O)(=O)n2nccc2-c2c(-c3ccccc3)noc2C)cc1 | ? | · | ? | –[10 µM] | –[9.22 µM]
COc1cc(N=C2C(=O)N3CCCc4cccc2c43)cc(OC)c1 | 0.63µM | – | – | –[0.074 µM] | –
CCCC[C@@H]1C[C@H]1C(NC(=O)c1ccco1)c1ccccc1 (some centres not stated) | 25µM | – | · | – | ·
COc1ccc(CCNC(=O)CSc2ccc3ccccc3c2)cc1OC | – | · | – | –[10 µM] | –

High-throughput results: PubChem BioAssay, National Center for Advancing Translational Sciences (NCATS)
